For part of these data: Entries with a potency or affinity are not part of this list.
Legend:
Design in all cases: scale not given: direction of the effect not stated beside the values
[1] = molecular target: Protein translocase subunit SecA (Escherichia coli (strain K12)) (UniProt P10408); experiment: Assay to Identify E. coli SecA ATPase Inhibitors; type: functional; details: 30 µM
[2] = molecular target: T1, Ubiquitin-activating enzyme e1, putative (Leishmania donovani (strain BPK282A1)) (UniProt E9BSI1); experiment: Leishmania donovani Ubiquitin Activating Enzyme (LdE1); type: functional; details: 30 µM
T1 sequence (whole entry): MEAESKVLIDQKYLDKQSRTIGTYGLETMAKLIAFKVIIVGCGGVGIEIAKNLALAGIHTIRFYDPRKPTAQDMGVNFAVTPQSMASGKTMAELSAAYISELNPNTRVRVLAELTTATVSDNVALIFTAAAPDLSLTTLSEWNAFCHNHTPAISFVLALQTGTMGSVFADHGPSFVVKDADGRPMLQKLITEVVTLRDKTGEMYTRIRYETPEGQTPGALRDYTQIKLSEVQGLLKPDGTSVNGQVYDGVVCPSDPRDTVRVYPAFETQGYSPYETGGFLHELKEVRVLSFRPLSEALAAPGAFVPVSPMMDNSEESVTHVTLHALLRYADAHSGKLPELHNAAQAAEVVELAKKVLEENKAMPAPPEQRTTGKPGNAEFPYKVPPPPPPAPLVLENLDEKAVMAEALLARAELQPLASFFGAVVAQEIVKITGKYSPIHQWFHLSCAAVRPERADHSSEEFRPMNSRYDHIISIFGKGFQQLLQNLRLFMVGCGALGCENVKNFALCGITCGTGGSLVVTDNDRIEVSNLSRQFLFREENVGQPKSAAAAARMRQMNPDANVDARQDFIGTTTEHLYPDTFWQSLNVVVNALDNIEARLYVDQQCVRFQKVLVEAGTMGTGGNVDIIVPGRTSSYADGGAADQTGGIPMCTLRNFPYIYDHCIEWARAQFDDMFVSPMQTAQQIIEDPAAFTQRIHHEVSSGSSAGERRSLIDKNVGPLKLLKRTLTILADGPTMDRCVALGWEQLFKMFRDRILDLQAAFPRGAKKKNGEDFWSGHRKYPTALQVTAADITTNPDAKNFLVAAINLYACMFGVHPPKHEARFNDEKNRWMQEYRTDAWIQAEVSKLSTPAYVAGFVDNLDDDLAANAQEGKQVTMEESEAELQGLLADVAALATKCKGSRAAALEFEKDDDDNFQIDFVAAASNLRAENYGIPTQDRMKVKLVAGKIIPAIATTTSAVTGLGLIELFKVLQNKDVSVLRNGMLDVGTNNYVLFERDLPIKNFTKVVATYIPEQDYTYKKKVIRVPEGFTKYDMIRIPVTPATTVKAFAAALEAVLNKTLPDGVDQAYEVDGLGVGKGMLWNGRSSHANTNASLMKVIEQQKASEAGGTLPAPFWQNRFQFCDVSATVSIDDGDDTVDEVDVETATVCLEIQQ

[3] = molecular target: T2, Aspartate--tRNA(Asp/Asn) ligase (Mycobacterium tuberculosis (strain ATCC 25618 / H37Rv)) (UniProt P9WFW3); experiment: Assay for Asp RNA synthetase-1 from Mycobacterium tuberculosis; type: functional; details: 30 µM; note: in the data most compounds retested in dose-response had high values
T2 sequence (whole entry): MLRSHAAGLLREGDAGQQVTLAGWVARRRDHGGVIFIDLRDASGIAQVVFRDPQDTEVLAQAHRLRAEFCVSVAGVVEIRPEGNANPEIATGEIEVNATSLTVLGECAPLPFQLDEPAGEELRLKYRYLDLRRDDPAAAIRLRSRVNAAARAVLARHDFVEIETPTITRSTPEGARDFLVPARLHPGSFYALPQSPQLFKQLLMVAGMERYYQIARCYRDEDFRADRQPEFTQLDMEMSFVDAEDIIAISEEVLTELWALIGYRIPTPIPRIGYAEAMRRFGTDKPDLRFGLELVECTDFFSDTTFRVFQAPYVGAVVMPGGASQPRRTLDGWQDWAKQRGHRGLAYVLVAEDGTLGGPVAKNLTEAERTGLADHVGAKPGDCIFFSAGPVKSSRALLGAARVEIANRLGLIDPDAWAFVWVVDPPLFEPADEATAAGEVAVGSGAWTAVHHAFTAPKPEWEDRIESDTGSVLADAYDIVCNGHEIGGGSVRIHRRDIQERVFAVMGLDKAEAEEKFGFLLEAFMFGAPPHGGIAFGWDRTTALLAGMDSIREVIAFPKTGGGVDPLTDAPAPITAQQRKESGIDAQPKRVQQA

[4] = molecular target: Sialic acid-binding Ig-like lectin 9 (Homo sapiens) (UniProt Q9Y336); experiment: Hs-Siglec9 ALPHAscreen SOP 20170721; details: 10 µM
Trypanosoma cruzi = experiment: Trypanosoma cruzi phosphomannomutase and mannose-1-phosphate guanylyltransferase assay; type: functional; details: 10 µM
[5] = molecular target: T3, Arginase-2, mitochondrial (Homo sapiens) (UniProt P78540); experiment: in vitro enzyme assay to detect the production of urea directly proportional to the activity of Arginase II; type: functional; details: 33.3 µM; note: in the data most compounds retested in dose-response had high values
T3 sequence (whole entry): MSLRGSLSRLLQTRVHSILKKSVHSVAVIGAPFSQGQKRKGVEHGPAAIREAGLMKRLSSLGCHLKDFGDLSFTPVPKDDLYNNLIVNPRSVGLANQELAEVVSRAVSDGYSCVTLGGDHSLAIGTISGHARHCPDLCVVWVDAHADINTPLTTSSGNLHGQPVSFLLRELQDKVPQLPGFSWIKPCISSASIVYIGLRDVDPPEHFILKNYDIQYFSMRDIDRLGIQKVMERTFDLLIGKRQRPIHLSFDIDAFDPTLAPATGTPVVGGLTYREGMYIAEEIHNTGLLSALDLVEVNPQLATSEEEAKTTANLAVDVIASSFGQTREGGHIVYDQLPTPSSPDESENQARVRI

[6] = molecular target: T4, Proteasome subunit beta (Trypanosoma cruzi) (UniProt O96673); experiment: Trypanosoma cruzi proteasome chymotrypsin-like activity (TcProtChymo) assay.; note: in the data most compounds retested in dose-response had high values; type: functional; details: 9.37 µM
T4 sequence (whole entry): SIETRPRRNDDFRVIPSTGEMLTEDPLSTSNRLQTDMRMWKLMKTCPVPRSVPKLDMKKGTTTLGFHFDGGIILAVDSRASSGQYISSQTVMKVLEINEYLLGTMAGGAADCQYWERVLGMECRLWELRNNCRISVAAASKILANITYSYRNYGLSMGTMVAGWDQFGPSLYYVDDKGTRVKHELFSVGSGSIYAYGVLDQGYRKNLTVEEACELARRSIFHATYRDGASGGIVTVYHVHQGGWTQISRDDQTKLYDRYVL

Homo sapiens = organism: Homo sapiens; experiment: To identify inhibition of the IFN signalling (Jak-Stat) pathway via expression of an eGFP reporter gene under the control of an IFN-stimulated response element (ISRE) containing MxA promoter.; type: functional; details: 30 µM
[7] = molecular target: Shiga toxin 2 (Escherichia coli O157:H7) (UniProt P09385+P09386); experiment: E. coli 0.157:H7 Shiga Toxin SOP - stx2 screening assay; type: functional; details: 30 µM
[8] = molecular target: T5, Tyrosyl-tRNA synthetase, putative (Trypanosoma cruzi (strain CL Brener)) (UniProt Q4DSP6); experiment: Trypanosoma cruzi tyrosyl tRNA synthetase (TcYRS) _High Tyrosine SOP; type: functional; details: 30 µM; note: in the data most compounds retested in dose-response had high values
T5 sequence (whole entry): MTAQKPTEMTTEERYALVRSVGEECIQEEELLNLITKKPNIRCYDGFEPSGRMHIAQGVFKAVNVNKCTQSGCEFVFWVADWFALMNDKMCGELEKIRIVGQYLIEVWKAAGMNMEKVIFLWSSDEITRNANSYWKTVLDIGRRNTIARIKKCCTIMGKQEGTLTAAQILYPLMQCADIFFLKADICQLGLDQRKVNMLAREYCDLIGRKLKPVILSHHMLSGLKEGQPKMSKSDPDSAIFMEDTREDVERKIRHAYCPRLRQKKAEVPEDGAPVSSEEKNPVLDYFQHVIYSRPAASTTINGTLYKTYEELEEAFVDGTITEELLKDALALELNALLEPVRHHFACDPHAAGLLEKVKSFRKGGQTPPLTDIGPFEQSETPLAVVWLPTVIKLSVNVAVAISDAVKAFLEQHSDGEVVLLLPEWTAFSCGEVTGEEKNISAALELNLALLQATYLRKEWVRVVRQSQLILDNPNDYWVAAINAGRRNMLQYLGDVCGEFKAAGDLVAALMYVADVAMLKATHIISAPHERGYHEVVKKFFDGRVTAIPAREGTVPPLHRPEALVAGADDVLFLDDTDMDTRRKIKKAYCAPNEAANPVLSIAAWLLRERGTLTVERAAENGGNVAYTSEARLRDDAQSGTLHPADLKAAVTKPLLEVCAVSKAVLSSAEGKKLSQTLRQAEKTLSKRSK

[9] = molecular target: T5, Tyrosyl-tRNA synthetase, putative (Trypanosoma cruzi (strain CL Brener)); experiment: Trypanosoma cruzi tyrosyl tRNA synthetase (TcYRS) SOP; type: functional; details: 30 µM
[10] = molecular target: Chromo domain-containing protein 1 (Saccharomyces cerevisiae (strain ATCC 204508 / S288c) (Baker's yeast)) (UniProt P32657); experiment: ScCHD-1 Enzyme Inhibition Assay; type: functional; details: 30 µM; note: in the data most compounds retested in dose-response had high values
[11] = molecular target: AMP-activated protein kinase, AMPK (Homo sapiens) (UniProt P54646+O43741+P54619+Q9UGJ0+Q9Y478+Q13131+Q9UGI9); experiment: AMP-dependent Kinase enzyme assay. An in vitro enzyme assay that detects ADP turnover that is directly proportional to AMPK activity. This uses naive AMPK that is activated during the assay with MK-8722; type: functional; details: 30 µM

Chain of Protein translocase subunit SecA (Escherichia coli (strain K12)) (P10408 whole entry): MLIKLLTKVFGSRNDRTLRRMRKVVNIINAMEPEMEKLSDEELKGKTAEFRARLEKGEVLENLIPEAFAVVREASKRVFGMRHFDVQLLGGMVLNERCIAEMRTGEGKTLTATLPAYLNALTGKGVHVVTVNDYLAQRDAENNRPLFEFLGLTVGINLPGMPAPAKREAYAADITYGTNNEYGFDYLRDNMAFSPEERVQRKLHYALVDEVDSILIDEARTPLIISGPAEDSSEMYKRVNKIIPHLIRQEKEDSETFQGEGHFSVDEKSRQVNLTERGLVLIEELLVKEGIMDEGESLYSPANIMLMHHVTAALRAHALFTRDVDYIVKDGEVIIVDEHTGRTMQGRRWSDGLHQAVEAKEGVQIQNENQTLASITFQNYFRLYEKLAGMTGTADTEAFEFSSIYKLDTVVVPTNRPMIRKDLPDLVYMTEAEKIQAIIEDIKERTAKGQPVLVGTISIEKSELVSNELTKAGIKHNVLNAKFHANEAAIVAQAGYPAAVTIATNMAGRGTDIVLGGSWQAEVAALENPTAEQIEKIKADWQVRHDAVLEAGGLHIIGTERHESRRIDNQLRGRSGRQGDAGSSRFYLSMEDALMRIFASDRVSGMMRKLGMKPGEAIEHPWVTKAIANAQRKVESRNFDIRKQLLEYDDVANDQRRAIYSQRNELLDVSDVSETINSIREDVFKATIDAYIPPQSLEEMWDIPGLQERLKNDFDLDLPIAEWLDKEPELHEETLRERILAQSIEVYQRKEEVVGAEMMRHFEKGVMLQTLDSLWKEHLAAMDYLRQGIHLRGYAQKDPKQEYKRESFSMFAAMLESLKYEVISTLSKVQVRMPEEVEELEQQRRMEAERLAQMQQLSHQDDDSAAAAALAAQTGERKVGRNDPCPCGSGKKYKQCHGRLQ
Chain of Sialic acid-binding Ig-like lectin 9 (Homo sapiens) (Q9Y336 whole entry): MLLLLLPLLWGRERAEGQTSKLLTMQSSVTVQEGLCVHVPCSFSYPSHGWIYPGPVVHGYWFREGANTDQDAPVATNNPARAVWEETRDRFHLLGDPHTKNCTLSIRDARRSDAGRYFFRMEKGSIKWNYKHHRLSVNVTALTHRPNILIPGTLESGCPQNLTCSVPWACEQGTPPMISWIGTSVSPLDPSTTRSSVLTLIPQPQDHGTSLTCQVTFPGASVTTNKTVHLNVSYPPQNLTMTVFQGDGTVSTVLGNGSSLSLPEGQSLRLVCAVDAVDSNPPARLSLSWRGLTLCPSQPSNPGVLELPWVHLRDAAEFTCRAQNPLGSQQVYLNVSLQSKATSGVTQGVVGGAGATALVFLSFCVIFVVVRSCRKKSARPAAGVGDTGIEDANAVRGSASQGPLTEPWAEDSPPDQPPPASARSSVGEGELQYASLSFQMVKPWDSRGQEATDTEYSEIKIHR
Chain of Chromo domain-containing protein 1 (Saccharomyces cerevisiae (strain ATCC 204508 / S288c) (Baker's yeast)) (P32657 whole entry, the tested form may be a part): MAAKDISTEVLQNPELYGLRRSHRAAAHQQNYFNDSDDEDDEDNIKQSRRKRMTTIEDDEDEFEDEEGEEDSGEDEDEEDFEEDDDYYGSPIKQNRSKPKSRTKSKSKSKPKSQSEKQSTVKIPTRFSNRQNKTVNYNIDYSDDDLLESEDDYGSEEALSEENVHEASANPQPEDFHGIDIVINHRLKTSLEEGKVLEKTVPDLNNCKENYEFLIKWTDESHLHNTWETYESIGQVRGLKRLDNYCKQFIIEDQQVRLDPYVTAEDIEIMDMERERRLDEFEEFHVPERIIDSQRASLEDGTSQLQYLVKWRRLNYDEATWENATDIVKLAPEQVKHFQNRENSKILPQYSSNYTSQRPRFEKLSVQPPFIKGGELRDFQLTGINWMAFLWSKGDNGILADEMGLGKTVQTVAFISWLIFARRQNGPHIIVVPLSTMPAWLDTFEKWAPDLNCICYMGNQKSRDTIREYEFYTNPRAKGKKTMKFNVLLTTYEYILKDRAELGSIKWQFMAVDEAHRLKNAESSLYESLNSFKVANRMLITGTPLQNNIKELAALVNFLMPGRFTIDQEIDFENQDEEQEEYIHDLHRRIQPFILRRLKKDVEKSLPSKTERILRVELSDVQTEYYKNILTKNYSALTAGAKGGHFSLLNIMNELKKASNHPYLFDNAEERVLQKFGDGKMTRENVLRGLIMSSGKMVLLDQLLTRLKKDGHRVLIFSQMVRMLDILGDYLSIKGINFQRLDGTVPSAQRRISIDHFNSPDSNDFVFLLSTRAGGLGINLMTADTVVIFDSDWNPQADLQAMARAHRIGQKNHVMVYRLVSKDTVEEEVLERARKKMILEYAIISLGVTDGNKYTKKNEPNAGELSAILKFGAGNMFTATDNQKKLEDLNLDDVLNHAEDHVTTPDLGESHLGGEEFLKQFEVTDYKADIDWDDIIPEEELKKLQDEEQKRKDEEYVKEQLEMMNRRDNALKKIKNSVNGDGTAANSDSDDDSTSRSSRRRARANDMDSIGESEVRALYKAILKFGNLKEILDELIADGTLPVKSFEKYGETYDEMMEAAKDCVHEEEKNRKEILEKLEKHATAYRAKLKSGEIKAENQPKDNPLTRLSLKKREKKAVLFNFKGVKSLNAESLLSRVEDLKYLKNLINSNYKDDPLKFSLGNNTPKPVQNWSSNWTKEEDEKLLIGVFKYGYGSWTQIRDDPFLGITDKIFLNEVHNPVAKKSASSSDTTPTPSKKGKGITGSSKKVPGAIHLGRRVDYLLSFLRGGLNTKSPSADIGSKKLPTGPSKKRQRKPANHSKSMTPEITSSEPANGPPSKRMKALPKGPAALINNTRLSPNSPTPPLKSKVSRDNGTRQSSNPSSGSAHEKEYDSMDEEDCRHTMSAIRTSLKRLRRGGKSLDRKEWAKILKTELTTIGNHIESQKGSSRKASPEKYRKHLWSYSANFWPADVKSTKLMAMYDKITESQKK

| Structure (SMILES) | Percent Effect [1] [%] | Percent Effect [2] [%] | Percent Effect [3] [%] | Percent Effect [4] [%] | Percent Effect (Trypanosoma cruzi) [%] | Percent Effect [5] [%] | Percent Effect [6] [%] | Percent Effect (Homo sapiens) [%] | Percent Effect [7] [%] | Percent Effect [8] [%] | Percent Effect [9] [%] | Percent Effect [10] [%] | Percent Effect [11] [%] |
| --- | --- | --- | --- | --- | --- | --- | --- | --- | --- | --- | --- | --- | --- |
| CC[C@H]1N(C)CCC[C@]12CCC(=O)N2Cc1ccncc1 | -1.96 | 32.5 | 0.228 | 0.456 | 1.69 | -1.83 | 14.3 | 16.7 | -15.6 | 7.73 | 10 | -8.84 | – |
| NC(=O)CN1CCCN(C(=O)Cc2ccc3ccccc3c2)CC1 | -7.48 | 0 | 2.66 | 1.74 | -13.2 | -6.21 | 0.594 | 24.3 | -25.4 | -0.526 | -5.13 | -8.56 | – |
| CN1CCN(Cc2ccoc2)Cc2cccnc21 | -4.57 | -14.3 | 3.07 | -3.94 | -5.16 | 4.45 | -0.265 | 0.714 | -8.68 | 5.79 | -15.4 | 3.94 | – |
| CNCCc1nc2cc(Cl)ccc2[nH]1 | -7.19 | 0 | 0.126 | -5.75 | -7.11 | -3.65 | 5.58 | 5.87 | – | -4.92 | -6.17 | 0.639 | 1.26 |
| COc1ccc(C(=O)C2CCCN(Cc3ccc(C)o3)C2)c(OC)c1 (stereo not drawn) | -3.9 | -5.41 | -4.91 | 3.98 | -2.04 | 1.75 | 7.71 | -5.12 | -2.98 | 1.6 | 7.32 | 2.92 | – |
| CCc1nc(CC(=O)N2CCCC2CN2CCCC2)cs1 (stereo not drawn) | -0.0825 | 0 | -3.69 | 1.63 | -2.01 | 5.32 | 11.1 | -4.98 | -5.61 | 2.63 | 2.56 | -5.66 | – |
| Cc1cccc(CN2C(=O)C[C@H]3[C@@H]2CCN3CC2CC2)n1 | -1.8 | -22.1 | 3.32 | 2.35 | 0.563 | 1.83 | 12.3 | -5.79 | 4.71 | 12.6 | 12.5 | -5.44 | – |
| COCC(C)NC(=O)c1cn(C(C)(C)C)c2ncccc12 (stereo not drawn) | 0.871 | 14.7 | 4.78 | -9.18 | 4.93 | 0.443 | 18.2 | 6.95 | -13.5 | 0 | 10 | -22.6 | – |
| CCN1CCC2(CCC1=O)CN(c1ccnc(SC)n1)CCN2C (stereo not drawn) | -7.58 | 5.33 | -3.27 | 13 | -0.682 | 6.25 | 11.2 | 7.14 | – | 3.83 | 8.64 | -7.61 | 2.15 |

Source: ChEMBL document CHEMBL3988442, “University of Dundee, Small-Polar-MMV Screening Library” (2021)
